Out of some 320,000 compounds screened, about 2,800 (0.88%) were called active.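 How the source made its calls: active means inhibition above the mean inhibition of all tested compounds plus 3 SD, computed separately for each screening campaign (cut at about 15% in these data); inactive means the rest.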 The full list was thinned out, with actives kept by preference.

In general, inhibition refers to the change of the read-out against control, counted positive when it falls.

The target of this assay is Serine/threonine-protein phosphatase PP1-alpha catalytic subunit (Homo sapiens) (UniProt P62136). Kind of assay: inhibition of human PP1 catalytic subunit – biochemical, fluorescence, OMFP substrate, single point, counter-screen for PP5 inhibitor project, primary screen (AID 2235). Conditions: purified PP1alpha, at 6.7 µM, stronger effect = higher value.
Sequence of Serine/threonine-protein phosphatase PP1-alpha catalytic subunit (Homo sapiens) (P62136 whole entry, looked up): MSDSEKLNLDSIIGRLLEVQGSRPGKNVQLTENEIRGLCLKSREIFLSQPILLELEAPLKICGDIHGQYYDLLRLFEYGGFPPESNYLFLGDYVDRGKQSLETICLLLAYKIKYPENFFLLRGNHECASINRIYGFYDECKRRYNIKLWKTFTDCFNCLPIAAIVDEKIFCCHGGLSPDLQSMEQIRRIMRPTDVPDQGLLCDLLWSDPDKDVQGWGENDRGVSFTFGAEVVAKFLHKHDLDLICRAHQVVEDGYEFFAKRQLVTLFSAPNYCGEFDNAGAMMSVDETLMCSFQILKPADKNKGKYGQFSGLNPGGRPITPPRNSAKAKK
As for `O=C(O)c1ccccc1NC(=O)C1C2CCC(O2)C1C(=O)O` (stereo not given), the inhibition is 33.1% (active).

For `CCOP(=O)(OCC)C(O)c1ccc(OC)cc1OC` (stereo not given), the inhibition was 47.2% (active).

For `CC(C)Nc1nc(Cl)nc(NC(C)C)n1`, the inhibition is -5.49% (inactive).

For `CCOP(=O)(OCC)C(NC(=O)c1ccc(OC)cc1)C(Cl)(Cl)Cl` (stereo not given), the inhibition was 0.9% (inactive).

For `Cc1ccc(-c2nn(CCC#N)cc2C(=O)O)cc1C`, the inhibition is 0.33% (inactive).

On to `COC(=O)C1=C(c2cccc(OCc3ccccc3)c2)C[C@@H]2CC[C@H]1N2C(=O)NNCc1ccccc1`, for which the inhibition was 7.24% (inactive).

With `CCOP(=O)(OCC)C(NC(=O)c1ccc(C)cc1)C(Cl)(Cl)Cl` (stereo not given), the inhibition was -1.96% (inactive).

`COC(=O)C1=C(c2cc3ccccc3o2)C[C@@H]2CC[C@H]1N2C(=O)NC1CCCCC1`: the inhibition is -1% (inactive).

As to `COCc1cc(OC(=O)N(C)C)nc(-c2ccc(C)c(Cl)c2)n1`, the inhibition was -1.37% (inactive).

As to `Cc1ccc(C2CN(C)CC2C(=O)c2ccc(F)cc2)cc1` (stereo not given), the inhibition was -2.93% (inactive).

In the case of `O=c1[nH]c(CN2CC=C(c3ccccc3)CC2)nc2scc(-c3cccs3)c12`, the inhibition was 18.9% (active).

Consider `Cc1ccc(Cn2c(C)c3cnn(CC(=O)N4CCC5(CC4)OCCO5)c(=O)c3c2C)cc1`, for which the inhibition is 10.3% (inactive).

On to `CC(=O)Nc1ccc(C(=O)C(Cc2ccccc2)N(C)C)cc1` (stereo not given), for which the inhibition is -0.99% (inactive).

Consider `CNC(=O)Nc1ccc(C(O)(C(=O)OC)C(F)(F)F)cc1` (stereo not given), for which the inhibition was 1.95% (inactive).

With `Cc1ccc(P(=S)(c2ccc(C)o2)N2CCOCC2)o1`, the inhibition is 3.58% (inactive).

For the origin of these results see PubChem BioAssay AID2235 (The Scripps Research Institute Molecular Screening Center, 2010).
